Source: the OligoGym collection

Target: PALM2-AKAP2
Test: pooled miR-30 sensor sort-seq; sequence = guide strand
Conditions: shRNA
Further: reference of the scale not given here.

Sequence | sensor-assay potency score (higher = more potent)
TTGTCAATCATGCTTGCGCGTT | -1.12
TTCTAATGCAGTATTGTTCTTT | 0.398
TCTGGCAACATCATTATCCAGG | -0.478
TTTTAGATTTGTGTGTCTCATA | -0.987

Target: PAQR4
Test: as above
Conditions: shRNA

Sequence | sensor-assay potency score (higher = more potent)
TTATTGAACTGCAGGTGCGGCG | -1.14
TTGGTGGCACATAAAGAGGTGA | -0.895
TAGCAGGGCAGGGAGCCTGGAG | -1.85
TAGAGCACGGAGCCTGCAGGGG | -1.54
GAACTTATTGAACTGCAGGTGC | -1.19
TTGAACTGCAGGTGCGGCGGCG | -1.22
TTCGTTGTGCAGGTAGAAGAGG | -0.851
AAAGAGGTGATAGAGCACGGAG | -0.892
TAGAAGAGGCTGCGCAGGCAGC | -1.34
TCGTTGTGCAGGTAGAAGAGGC | -0.773
TTTATTGATGTCATCCAGGGTC | 0.153
TATTGAACTGCAGGTGCGGCGG | -0.944

Target: PAQR6
Test: as above
Conditions: shRNA

Sequence | sensor-assay potency score (higher = more potent)
TGAGGACACAGTCCAAAGCCGA | -1.67
TCGTTGGTCATCTGGAAGGAGC | -1.68
TGTGAAAGCAGCAATAATGAGT | -0.688
TAGGCGAAGGCTCCTGTGCGGA | -1.44
TCTATAGGCAAATAGCTGCTGG | -0.274
TTGTCGAACAGGAATGGATAGG | -0.865
TAATGAGTAGGTTCCCAGCTGC | -0.176
TTGGTCATCTGGAAGGAGCTGA | 0.592
TGTAATCAAAGCGTCCTGGTGC | 0.2
TAGGTTCCCAGCTGCAGCCAAG | -1.67
AAAGAGTGGGAGGTTGTCGAAC | -1.08

Target: PARN
Test: as above
Conditions: shRNA

Sequence | sensor-assay potency score (higher = more potent)
TAGAAGTTAAATGACTTCGTTA | -0.166
TTCTTCTTCATCTACTTTGCTG | -0.0536
TTTAGTATCCAAGAGTCTGGGG | -0.201
TAAGCTTCTGATACCTCTCTTC | 0.34
TAAACTTCTTTTGATCCTCAGG | -0.665
TAGGCTGCAAGTCTGGTCCTTC | 0.109
TAGCTTTCTGCATATTTGCTGG | -0.898
TTTATTAAAATCAAATCCCTGG | 0.307
ATACATAGGACAGAGCTCCTGC | 0.763
TTTCTCTTTCCTACTGTGCTGG | 0.101
TTGACATCTGGTGAGGATCTAT | -0.282
TTCATGACAGCCTACAACCGTG | -0.783
